Inconclusive results are not listed. Values without a mark were called inactive. Active and inactive are the calls of the source. Calls follow the shape of the dose curve; as a rule, active = well fitted inhibition curve with a large enough effect; inconclusive = small, poorly fitted or top-dose-only effect; inactive = no such curve, though single readings can be large or run the other way.
test: BET inhibitor-based combinations targeting novel dependencies in MECOM-rearranged (r) AML: HNT-34 cell line (AID 2202234); conditions: HNT-34 AML viability, CellTiter-Glo luminescence, 48 h; series mostly up to 46 µM; viability (% of control): at the top concentration; also: nearly all actives have a fitted effect of over 35% in size;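 as to viability (% of control): plate controls were vehicle wells for no effect and cell-free wells for full effect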
From the text: Ecotropic viral insertion site 1 (EVI1) is located on chromosome 3q26.2 as part of the MECOM (MDS and EVI1 complex) locus. Under normal hematopoiesis, EVI1 is a regulator of hematopoietic stem cell maintenance and self-renewal and EVI1 levels decrease as the cells differentiate. In approximately 5-10% of de novo acute myeloid leukemia (AML) EVI1 is aberrantly expressed, including Chromosomal inv(3)(q21;q26.2) or t(3;3)(q21;q26.2) alterations (MECOM-r) that account for about 50% of AML with EVI1 overexpression 31. AMLs with high levels of EVI1 have a poor prognosis and an overall survival time averaging between 10-14 months. EVI1 overexpression confers resistance in leukemia cells, highlighting the need to develop new targeted therapies for EVI1 overexpressing AMLs. Here, we performed an unbiased chemical drug screening by evaluating the single agent activity of a collection of 2,480 oncology-focused, approved and investigational drugs (NCATS Mechanism Interrogation Plates, MIPE v5.0) against a panel of seven AML cell lines. These included four MECOM-r cell-lines (AML-191, AML-194, UCSD-AML1 and HNT-34) and three non-MECOM-r AMLs (MV4-11, OCI-AML3 and SET-2). Exploiting the mechanistic redundancy built in the library, we identified target-level sensitivities in MECOM-r AML cells and relative activity as compared to other AML subtypes.
A collection of 2480 mechanistically annotated dugs (MIPE v5.0) was used to screen four 3q26.2 rearranged AML cell lines and three non-3q26.2 rearranged AML cell lines. This library purposely exploits redundancy by including multiple inhibitors of key onco-targets, while simultaneously encompassing mechanistic diversity, targeting more than 800 distinct mechanisms of action. Briefly, cells were seeded in 5 uL of growth media using a Multidrop Combi dispenser into 1536 well white polystyrene tissue culture treated plates (Corning) at a density of 500cells/well. For each cell-line, for each of the 2480 drugs in MIPE v5.0 library, an 11-point dose curve was generated via a 1536 pin-tool. Plates were incubated for 48 hr at standard incubator conditions, covered by a stainless steel gasketed lid to prevent evaporation. Cell viability was determined by luminescence based, Cell Titer Glo assay (Promega). In detail, 3 uL of Cell Titer Glo were added to each well and plates were incubated at room temperature for 15 min with a stainless-steel lid in place. Luminescence readings were taken using a Viewlux (PerkinElmer) with a 2 s exposure time per plate. Compound dose-response curves were normalized to DMSO and empty well controls on each plate. Quantitative drug activity data from dose-response curves was determined utilizing area Under the Curve (AUC) and Z-transformed AUC (Z-AUC, a mean-centering transformation applied to each individual cell-line screened).
Potency is read from the fitted curve at half-maximal effect.

SMILES	viability (% of control) [%]	Potency
O=C(O)CNC(=O)C1C(=O)N(C2CCCCC2)C(=O)N(C2CCCCC2)C1=O	98.6	–
CCCC[N+]1(C)[C@H]2CC(OC(=O)[C@H](CO)c3ccccc3)C[C@H]1[C@H]1O[C@H]12 (stereo not given in full)	106	–
CCN1CCN(C(=O)Cc2ccc(Nc3ncc(F)c(Nc4ccc(C(=O)Nc5ccccc5Cl)cc4)n3)cc2)CC1	–	1480 nM (active)
Cc1[nH]nc2ccc(-c3cncc(OC[C@@H](N)Cc4c[nH]c5ccccc45)c3)cc12	–	742 nM (active)
C#CCN(C)[C@H](C)Cc1ccccc1	93.3	–
O=S(=O)(CC1CS1)c1ccc(Oc2ccccc2)cc1 (stereo not given)	–	20900 nM (active)
COCC1(CO)C(=O)C2CCN1CC2 (stereo not given)	–	5900 nM (active)
Clc1ccccc1C(c1ccccc1)(c1ccccc1)n1cccn1	87.2	–
CC1=C2C[C@H]3[C@@H](CC=C4C[C@@H](O)CC[C@@]43C)[C@@H]2CC[C@]12O[C@@H]1C[C@H](C)CN[C@H]1[C@H]2C	98.8	–
O=C1CC[C@@]2(O)[C@H]3Cc4ccc(O)c5c4[C@@]2(CCN3CC2CC2)[C@H]1O5	99.4	–
COc1ccc(C(=O)N2CCCC2=O)cc1	108	–
C[C@]12COC(=O)C[C@@H]1CC[C@@H]1[C@@H]2CC[C@@]2(C)[C@H]1CC[C@]2(C)O	97.2	–
CCOc1ccccc1-n1c(C(C)N2CCN(C(=O)COc3ccc(Cl)cc3)CC2)nc2ccccc2c1=O (stereo not given)	–	3320 nM (active)
CC(C)(C)c1cc(C=C(C#N)C#N)cc(Br)c1O	–	16600 nM (active)
CC(NC(C)(C)C)C(=O)c1cccc(Cl)c1 (stereo not given)	107	–
COc1cc2cc(c1Cl)N(C)C(=O)C[C@H](OC(=O)C(C)C)[C@]1(C)O[C@@H]1[C@H](C)[C@@H]1C[C@@](O)(NC(=O)O1)[C@H](OC)/C=C/C=C(\C)C2	28.6	–
N=c1c2c(-c3ccccc3)c(-c3ccccc3)n(Cc3ccccc3)c2ncn1C1CCC(O)CC1 (stereo not given)	–	2630 nM (active)
CC(C)[C@]12O[C@H]1[C@@H]1O[C@@]13[C@@]1(C)CCC4=C(COC4=O)[C@@H]1C[C@@H]1O[C@@]13C2=O	–	166 nM (active)
N#CC(O[C@@H]1O[C@H](CO[C@@H]2O[C@H](CO)[C@@H](O)[C@H](O)[C@H]2O)[C@@H](O)[C@H](O)[C@H]1O)c1ccccc1 (stereo not given in full)	72.3	–
CCCN1CCO[C@@H]2c3cc(O)ccc3OC[C@H]21	93.2	–

SMILES	viability (% of control) [%]	Potency
O=C(Oc1ccc([N+](=O)[O-])cc1)N1CCN(Cc2cccc(Oc3ccccc3)c2)CC1	96.5	–
CC(C)[C@]12O[C@H]1[C@@H]1O[C@]13[C@]1(O[C@H]1C[C@H]1C4=C(CC[C@@]13C)C(=O)OC4)[C@@H]2O	–	74.2 nM (active)
C/C(=C\c1csc(C)n1)[C@@H]1C[C@@H]2O[C@@H]2CCC[C@H](C)[C@H](O)[C@@H](C)C(=O)C(C)(C)[C@@H](O)CC(=O)O1	–	23.5 nM (active)
Cc1sc2c(c1C)C(c1ccc(Cl)cc1)=N[C@@H](CC(=O)OC(C)(C)C)c1nnc(C)n1-2	–	662 nM (active)
COC[C@H]1OC(=O)c2coc3c2[C@@]1(C)C1=C(C3=O)C2CCC(=O)[C@@]2(C)C[C@H]1OC(C)=O (stereo not given in full)	–	5900 nM (active)
CN1C(=O)CCS(=O)(=O)C1c1ccc(Cl)cc1 (stereo not given)	104	–
CN(C)[C@@H]1C(=O)C(C(N)=O)=C(O)[C@@]2(O)C(=O)C3=C(O)c4c(O)cccc4[C@@](C)(O)[C@H]3[C@H](O)[C@@H]12	85.3	–
CN(C)CCN(C)CCc1ccc(Cl)c(Cl)c1	94.2	–
O=C(O)C(=O)c1cn(Cc2ccccc2)c2ccc(-c3ccc(OC(F)(F)F)cc3)cc12	90.3	–
Cn1c(CCCCCCC(=O)NO)nc2cc(N(CCCl)CCCl)ccc21	–	2950 nM (active)
C[C@@H]1O[C@@H](O[C@H]2C[C@@H](O)[C@]3(CO)[C@H]4[C@H](O)C[C@]5(C)[C@@H](C6=CC(=O)OC6)CC[C@]5(O)[C@@H]4CC[C@]3(O)C2)[C@H](O)[C@H](O)[C@H]1O	–	93.4 nM (active)
CC1(N2CCC(n3c([C@@H]4CCCNC4)nc4ccccc43)CC2)CCCCCCC1	–	20900 nM (active)
COc1ccc(C(=O)c2c(C)n(CCN3CCOCC3)c3ccccc23)cc1	–	2350 nM (active)
CC(C)(O)/C=C\C(=O)[C@](C)(O)[C@H]1[C@H](O)C[C@]2(C)[C@@H]3CC=C4[C@@H](C=C(O)C(=O)C4(C)C)[C@]3(C)C(=O)C[C@@]12C	–	105 nM (active)
C/C=C(/C)C(=O)O[C@H]1C(C)=C2[C@H]([C@@H]1OC(=O)CCCCCCC)[C@@](C)(OC(C)=O)C[C@H](OC(=O)CCC)[C@@]1(O)[C@H]2OC(=O)[C@@]1(C)O	–	52.5 nM (active)
COc1cc(C)[nH]c(=O)c1CNC(=O)c1c(C)n([C@H](C)C2CCOCC2)c2ccccc12	106	–
C[C@@H]1O[C@@H](O[C@@H]2C=C3CC[C@@H]4[C@H](CC[C@]5(C)[C@@H](c6ccc(=O)oc6)CC[C@]45O)[C@@]3(C)CC2)[C@H](O)[C@H](O)[C@H]1O	–	14.8 nM (active)
COC1=C[C@@H]2[C@@H]3Cc4ccc(OC)c(O)c4[C@]2(CCN3C)CC1=O	88.6	–
O=C(O)c1nn(Cc2ccc(Cl)cc2Cl)c2ccccc12	97	–
COC[C@@H](NC(C)=O)C(=O)NCc1ccccc1	110	–
